Laboratory results taken from PubChem BioAssay (NCI).
This is part of a sample that, as a whole, favours compounds with a hit. Of some 79,000 tested, about 15% had one in any assay. Active and inactive are the calls of the source. Cut-off read from the data, not from the text of the source: active = growth inhibition above about 70%; inactive = the rest.

How the values were obtained:
[1] = NCI Yeast Anticancer Drug Screen. Data for the rad50 strain (AID 155);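 note: 0% = growth of vehicle-only cultures of the same strain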; settings: S. cerevisiae rad50 strain growth inhibition, hits give high values
Summary of the method: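 A DNA repair-deficient yeast mutant serves as the test organism; compound-induced growth inhibition is calculated against vehicle-treated cells.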

[2] = NCI Yeast Anticancer Drug Screen. Data for the mec2-1 strain (AID 157); settings: S. cerevisiae mec2-1 strain, hits give high values
Summary of the method: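 Mutant yeast (mec2-1) grown with compound; growth inhibition relative to vehicle control reported.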

[3] = NCI Yeast Anticancer Drug Screen. Data for the sgs1 mgt1 strain (AID 161);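 note: 0% = growth of cultures given vehicle only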; settings: S. cerevisiae sgs1 mgt1 strain, hits give high values
Summary of the method: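 Yeast cells carrying a defined DNA-repair defect were exposed to test compounds. Growth inhibition was measured relative to vehicle-treated controls.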

[4] = NCI Yeast Anticancer Drug Screen. Data for the cln2 rad14 strain (AID 165);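 note: 0% = growth equal to vehicle treated cultures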; settings: S. cerevisiae cln2 rad14 strain, hits give high values
Summary of the method: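 Readout is yeast growth inhibition versus vehicle-treated controls, using a strain with cln2 and rad14 alterations exposed to compound.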

[5] = NCI Yeast Anticancer Drug Screen. Data for the bub3 strain (AID 167); settings: S. cerevisiae bub3 mutant strain, hits give high values
Summary of the method: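 Inhibition values come from growth of compound-treated mutant yeast normalised to vehicle-treated controls.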

[6] = NCI Yeast Anticancer Drug Screen. Data for the mlh1 rad18 strain (AID 175); settings: S. cerevisiae mlh1 rad18 strain growth inhibition, hits give high values
Summary of the method: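 Genetically defined yeast (DNA repair-deficient) exposed to compounds; growth inhibition determined relative to vehicle.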

[7] = at 5.0 µM (retest, dose inferred, filed as 0.5)
[8] = at 50.0 µM (retest, dose inferred, filed as 5.0)

Measured: growth inhibition

CC1CCN(C(=S)NNC(C)c2cc3ccccc3cn2)CC1 (configuration not stated)
inactive: [1]; [7] 45% | [2]; [7] 60% | [6]; [7] 50%
active: [1]; [8] 97% | [1]; at 50.0 µM 82.5% | [2]; [8] 98% | [2]; at 50.0 µM 75.7% | [3]; [7] 80% | [3]; [8] 97% | [3]; at 50.0 µM 88.6% | [4]; [7] 82% | [4]; [8] 97% | [4]; at 50.0 µM 84.9% | [5]; [7] 71% | [5]; [8] 97% | [5]; at 50.0 µM 85.8% | [6]; [8] 96% | [6]; at 50.0 µM 86.8%

CC1NS(=O)(=O)N(C)C1=O (configuration not stated)
inactive: [1]; [7] 3% | [1]; [8] -5% | [1]; at 50.0 µM 3.05% | [2]; [7] 6% | [2]; [8] 3% | [2]; at 50.0 µM 15.6% | [3]; [7] 5% | [3]; [8] 3% | [3]; at 50.0 µM -2.2% | [4]; [7] 0% | [4]; [8] -13% | [4]; at 50.0 µM 36.7% | [5]; [7] 6% | [5]; [8] 16% | [5]; at 50.0 µM 8.55% | [6]; [7] 2% | [6]; [8] -9% | [6]; at 50.0 µM -1.05%

Cc1c2cnccc2c(C)c2c1c1ccccc1n2Cc1ccccc1
inactive: [1]; [7] 3% | [2]; [7] -2% | [2]; at 50.0 µM 25.5% | [3]; [7] -2% | [3]; at 50.0 µM 48.8% | [4]; [7] -1% | [4]; at 50.0 µM 28.4% | [5]; [7] -3% | [5]; at 50.0 µM 59.5% | [6]; [7] -8% | [6]; at 50.0 µM 62.7%
active: [1]; [8] 98% | [1]; at 50.0 µM 89% | [2]; [8] 75% | [3]; [8] 94% | [4]; [8] 91% | [5]; [8] 93% | [6]; [8] 97%

CCCCCCCCCCCCNC(=O)c1ccc[n+](Cc2ccc(Cl)c(Cl)c2)c1
active: [1]; [7] 99% | [1]; [8] 98% | [1]; at 50.0 µM 99% | [2]; [7] 100% | [2]; [8] 99% | [2]; at 50.0 µM 99% | [3]; [7] 99% | [3]; [8] 98% | [3]; at 50.0 µM 98.8% | [4]; [7] 99% | [4]; [8] 99% | [4]; at 50.0 µM 98.2% | [5]; [7] 98% | [5]; [8] 98% | [5]; at 50.0 µM 97.8% | [6]; [7] 99% | [6]; [8] 99% | [6]; at 50.0 µM 98.7%
